According to PubChem BioAssay AID624305 (National Center for Advancing Translational Sciences (NCATS), 2012):
Inconclusive results are not listed. A number with no mark means an inactive call. Activity calls are given as the source filed them. Calls come from the whole dose curve; as a rule, active = well fitted activation curve with a large enough effect; inconclusive = small, poorly fitted or top-dose-only effect; inactive = no such curve, though single readings can be large or run the other way.

experiment: qHTS assay for re-activators of p53 using a Luc reporter: Hit Validation; details: p53-responsive luciferase reporter cells, luminescence, H1299 line expressing heat-sensitive Ala138Val p53; series mostly up to 46.1 µM; activation: at the top concentration; note: nearly all actives have a fitted effect of over 75% in size; for activation: 0% is about no effect
Method in brief: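 H1299 (p53-null) cells stably carrying p53-A138V and a BP100-luciferase reporter, 1000 cells/well, treated 24 h at 37 deg C. Compounds at several concentrations, 1:5 dilution; nocodazole control; luminescence read after 10 min with detection reagent.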
Potency is the fitted concentration of half-maximal effect.

Row | SMILES | activation | Potency
1 | C/C(=N\NS(=O)(=O)c1ccc(Cl)cc1)c1ccc(NC(=O)c2ccco2)cc1 | 24.5% | 
2 | O=S(=O)(CCOc1ccccc1)c1nc2ccccc2[nH]1 | -10.9% | 
3 | COc1ccc(-c2cc(C(F)(F)F)nc(-n3ccnc3C)n2)cc1 | -38% | 
4 | O=C(COc1ccc(F)cc1Cl)NC1CCCCCC1 |  | 7.31 µM (active)
5 | CC(C)c1ccc(NC(=O)c2snc3ccc(Cl)cc23)cc1 |  | 5.8 µM (active)
6 | O=C(CCc1nc(-c2ccccc2)no1)N1CCCC1 | 42.2% | 
7 | c1nc(C2CCCCC2)cc2cc3c(cc12)OCO3 |  | 6.51 µM (active)
8 | O=C(CSc1nnc(-c2ccc(O)cc2)o1)Nc1ccc2c(c1)OCCO2 |  | 8.2 µM (active)
9 | CC(C)NC(=S)N1CCN(S(C)(=O)=O)CC1 | -7.81% | 
10 | CC(C)C(=O)Nc1ccc(-c2nc3cccnc3o2)cc1 |  | 0.366 µM (active)
11 | Nc1c(C(=O)c2ccc(Cl)cc2)oc2ccccc12 | -86.5% | 
12 | Cc1cccc(NC(=O)Nc2ccc(C)cc2Br)c1 |  | 16.4 µM (active)
13 | O=C(Nc1cnc2ccccc2c1)C1COc2ccccc2O1 (stereo not drawn) |  | 9.2 µM (active)
14 | CS(=O)(=O)n1nc(-c2ccc(Cl)cc2)nc1SCc1ccccc1 |  | 20.6 µM (active)
15 | CCSc1nnc(SCC(=O)NC2CCCCC2)s1 | -8.33% | 
16 | COc1ccccc1OCCn1nnc2ccccc21 | 36.5% | 
17 | COc1cc(C(C)=O)ccc1Oc1ncnc2c1cnn2-c1ccc(F)cc1 | 9.9% | 
18 | O=C(COc1ccccc1Cl)Nc1ccc(Cl)cn1 |  | 20.6 µM (active)
19 | Nc1cccc(-c2nc3ccc(C(=O)c4ccccc4)cc3[nH]2)c1 |  | 2.06 µM (active)

Row | SMILES | activation | Potency
20 | CC1C(=O)CCN(C(C)(C)C)C1C (stereo not drawn) | 5.21% | 
21 | COc1cc(NC(=O)CN2C(=O)COc3ccc(S(=O)(=O)N4CCCC4)cc32)cc(OC)c1 | -4.69% | 
22 | COc1ccc(CCNC(=O)/C=C/c2ccc(S(=O)(=O)N3CCOCC3)cc2)cc1 | 0.521% | 
23 | COc1cc(OC)cc(C(=O)NNC(=O)c2ccccn2)c1 | -2.08% | 
24 | CC(C)(C)c1ccc(NC(=O)COC(=O)c2ccc(NS(=O)(=O)c3ccc(F)c(F)c3)cc2)cc1 | -88% | 
25 | COc1cccc(/C=N/Nc2ccc([N+](=O)[O-])cn2)c1O |  | 9.2 µM (active)
26 | COCCn1c(C)cc(C(=O)COc2ccc(N(C)S(=O)(=O)c3ccc(C)cc3)cc2)c1C | 17.2% | 
27 | COc1ccc(CC(=O)Nc2ccc(C(=O)Nc3ccccc3C(=O)O)cc2)cc1OC | 3.12% | 
28 | O=C(O)C1C2C=CC(C2)C1C(=O)Nc1ccccc1Br (stereo not drawn) | 2.08% | 
29 | COc1cc(NC(=O)C(C)C)ccc1NC(=O)c1ccco1 |  | 7.31 µM (active)
30 | Nn1cnnc1N/N=C\c1ccc(-c2ccccc2[N+](=O)[O-])o1 | -84.4% | 
31 | COc1cc(C2=NOC(C(=O)NCc3ccc(F)cc3)C2)cc(OC)c1OC (stereo not drawn) | 26.6% | 
32 | CCOCCCNc1nc2c([nH]1)c(=O)n(C)c(=O)n2C | 6.25% | 
33 | CN(C(=O)NC(=O)C1=C(N2CCOCC2)/C(=C/c2ccccc2)CC1)S(C)(=O)=O | 32.3% | 
34 | O=C(/C=C/c1cnc2ccccc2n1)NC12CC3CC(CC(C3)C1)C2 |  | 9.2 µM (active)
35 | Cc1cccc(N/C=C/C(=O)c2cccs2)c1C |  | 0.0651 µM (active)
36 | COc1ccc(C(=O)N/N=C(\C)c2ccccn2)cc1OC |  | 13 µM (active)
37 | NC(=O)c1ccc(-n2c(CCC(=O)O)ccc2-c2cccs2)cc1 | -8.33% | 
38 | COc1cccc(Oc2ccc(N)cn2)c1 | -17.7% | 
